Results on 14 compounds are retold here after PubChem BioAssay.

One may read the inhibition as the change of the read-out against control, counted positive when it falls.

The source made the active and inactive calls.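 Rule for the calls, unless noted: active = inhibition at or above 50% at 10 µM; inactive = inhibition below 50%.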

Assay [1] in a line: inhibitors of TNFa-induced NFkB p65 translocation, primary screen, imaging, HUVEC, MLSMR starter and 10KST1 sets (AID 438;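 active = inhibition above 20% together with a positive visual image hit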;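 note: compound added about 3h40 before a 20 min TNFalpha stimulation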;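 for inhibition: signal is the nuclear over cytoplasmic p65 intensity ratio per well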). To be noted: HUVEC TNFa-induced p65 nuclear translocation; cell count: measured here: nuclei count (cytotoxicity indicator), at 2.08 µM; inhibition: at 2 µM, stronger effect = higher value, 0% TNFa-plus-vehicle, 100% no-TNFa wells.
Assay [2] can be described thus: inhibitors of mutant huntingtin aggregation, primary screen, imaging, exon1htt(103Q)mCFP cells, high-content imaging (AID 483;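 active = visual image review flags a hit and inhibition of aggregation exceeds 20%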;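 note: compound exposure lasted 3 days before fixation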;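 for nuclei count: percent of the per-plate median nuclei count of sample wells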). To be noted: exon1htt(103Q)mCFP cell line, aggregate imaging, at 2 µM; inhibition of aggregation: stronger effect = higher value; nuclei count: measured here: cell count, toxicity.
A short description of assay [3]: inhibitors of E-selectin induction by TNFa, primary screen, imaging, HUVEC, immunofluorescence, MLSMR starter and 10KST1 sets (AID 487;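 active = visually confirmed hit in the image check and inhibition above 20%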;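 for inhibition: signal is fraction of cell area covered by stained E-selectin grains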;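 for nuclei count: 100% = median nuclei count of all wells on the same plate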). To be noted: HUVEC TNFalpha-induced E-selectin immunofluorescence imaging, at 2 µM; inhibition: stronger effect = higher value; nuclei count: measured here: cell number, toxicity.
For assay [4], the target named is Voltage-gated potassium channel subunit beta-2 (Rattus norvegicus) (UniProt P62483). The assay can be described thus: KvBeta enzyme negative modulators, primary screen, biochemical, NADPH fluorescence (AID 622;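 active = fluorescence slope higher than the sample average by over 3 SD, cut at about -0.22 in these data, passing the limit was not always enough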;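 note: slope of raw intensity against log time taken from 70 to 1610 s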). To be noted: recombinant KvBeta, 4-cyanobenzaldehyde reduction, at 10 µM, stronger effect = higher value.
Assay [5] shares this target. The assay can be described thus: KvBeta positive modulators, primary screen, biochemical, NADPH fluorescence (AID 623;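 active = NADPH fluorescence slope more negative than the mean of all samples by about 3 SD, 99.7% confidence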;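 note: fluorescence intensity change per second fitted from 20 to 320 s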). To be noted: Recombinant KvBeta, NADPH fluorescence decrease slope, 10 min; at 10 µM; stronger effect = lower value.
Assay [6] has as its target Alpha-2C adrenergic receptor (Homo sapiens) (UniProt P18825). As to the kind of experiment: modulators of alpha2C/GIRK thallium flux, primary screen, cell-based, HEK293 alpha2C/GIRK1/2 (AID 624;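 active = fluorescence slope after compound addition differing from the mean of all screened samples at 99.7% confidence, in either direction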;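 note: slope of fluorescence ratio to pre-addition baseline per second over 15 to 24 s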). To be noted: thallium flux BTC fluorescence, at 10 µM, actives lie on both sides.
Assay [7] in a line: inhibitors of Sendai virus-induced IRF3 signaling, primary screen, TLR/RLR signaling modifier project, cell-based, Sendai virus stimulus, luciferase, 10K MLSCN set (AID 602276).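 Note: firefly luciferase from ISG56 promoter only with Renilla not read in this screen; 0% = Sendai virus plus DMSO and 100% = medium plus DMSO without virus.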 The note with it: HEK293 RL24 IRF3 luciferase reporter, at 10 µM, stronger effect = higher value. A general note: In a reporter assay the amount or activity of a reporter protein is the signal.
Assay [8] in a line: inhibitors of poly I:C-induced TLR3 signaling, primary screen, cell-based, poly I:C stimulus, luciferase, 10K MLSCN set (AID 602277;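 active = inhibition of the reporter signal at or above 50%; inactive = inhibition below 50%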). To be noted: HEK293-TLR3 RL24 IRF3 luciferase reporter, at 10 µM, stronger effect = higher value.

Sequence of Alpha-2C adrenergic receptor (Homo sapiens) (P18825 whole entry, looked up): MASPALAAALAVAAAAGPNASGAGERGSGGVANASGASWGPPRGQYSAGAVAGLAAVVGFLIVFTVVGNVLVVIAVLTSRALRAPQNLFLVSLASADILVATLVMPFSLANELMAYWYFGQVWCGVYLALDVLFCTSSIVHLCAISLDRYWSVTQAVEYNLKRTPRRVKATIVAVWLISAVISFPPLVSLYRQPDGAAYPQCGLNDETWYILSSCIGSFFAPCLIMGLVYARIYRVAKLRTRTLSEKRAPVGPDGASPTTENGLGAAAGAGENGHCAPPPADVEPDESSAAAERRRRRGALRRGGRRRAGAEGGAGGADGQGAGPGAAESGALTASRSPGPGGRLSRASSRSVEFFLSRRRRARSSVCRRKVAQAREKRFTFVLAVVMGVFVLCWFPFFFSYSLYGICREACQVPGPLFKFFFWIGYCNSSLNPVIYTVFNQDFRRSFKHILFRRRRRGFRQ
Sequence of Voltage-gated potassium channel subunit beta-2 (Rattus norvegicus) (P62483 whole entry, looked up): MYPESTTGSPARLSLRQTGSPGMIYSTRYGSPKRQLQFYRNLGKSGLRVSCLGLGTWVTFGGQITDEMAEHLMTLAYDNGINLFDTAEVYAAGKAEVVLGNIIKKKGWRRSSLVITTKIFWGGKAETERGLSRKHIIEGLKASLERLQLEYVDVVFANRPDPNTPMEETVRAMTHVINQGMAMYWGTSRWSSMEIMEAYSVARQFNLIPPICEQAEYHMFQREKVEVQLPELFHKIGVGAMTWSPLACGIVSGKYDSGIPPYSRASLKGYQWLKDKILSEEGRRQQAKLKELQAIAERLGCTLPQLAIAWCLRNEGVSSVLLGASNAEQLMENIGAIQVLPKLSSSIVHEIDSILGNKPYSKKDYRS

In the case of `CCOC(=O)C1=C(C)NC2=C(C(=O)CC(C)(C)C2)C1c1ccc(N(C)C)cc1` (centres undefined), the cell count in assay [1] is 368. The inhibition in assay [1] was -7.9% (inactive); in assay [3], -27.4% (inactive); in assay [7] it was -2.32% (inactive); in assay [8], 2.28% (inactive). In addition, the inhibition of aggregation in assay [2] is 26.1% (inactive). Besides, the figures for the nuclei count in assay [2] and in assay [3] were 104% and 116%, respectively. The fluorescence slope in assay [4] was -0.491 (inactive). Also, in assay [5], the NADPH fluorescence slope was -8.1e-05 (inactive). For the same compound, the slope in assay [6] is 0.00676 (inactive).
`COc1ccccc1-c1nc2n(n1)C(c1ccc(Cl)cc1)C(C(N)=O)=C(C)N2` (centres undefined): the cell count in assay [1] was 313. The inhibition in assay [1] was 1.8% (inactive); in assay [3], -37.7% (inactive); in assay [7], 11.9% (inactive); in assay [8] it was 36.9% (inactive). Also, the inhibition of aggregation in assay [2] is 4.3% (inactive). Besides, the nuclei count was 101% in assay [2] and 84.9% in assay [3]. The fluorescence slope in assay [4] was -0.464 (inactive). The NADPH fluorescence slope in assay [5] is 1.5e-05 (inactive). Further, in assay [6], the slope was 0.00608 (inactive).
Take `CCN(CC)C(=O)CSc1nnc([C@@H](N)Cc2ccccc2)o1`: the cell count in assay [1] was determined as 673. Also, the inhibition in assay [1] was 1.7% (inactive); in assay [3], -0.8% (inactive); in assay [7], 15.4% (inactive); in assay [8] it was 22% (inactive). Moreover, the inhibition of aggregation in assay [2] is -2.7% (inactive). For the same compound, the nuclei count in assay [2] was 84.3%; in assay [3], 96%. In assay [4], the fluorescence slope is -0.499 (inactive). Further, the NADPH fluorescence slope in assay [5] was 1.4e-05 (inactive). Moreover, the slope in assay [6] is 0.00547 (inactive).
Take `CCN1CCN(C(c2cccs2)C(C)NC(=O)c2ccccc2)CC1` (centres undefined): the cell count in assay [1] was 528. Also, the inhibition in assay [1] is -0.3% (inactive); in assay [3] it was -20.1% (inactive); in assay [7] it was 8.51% (inactive); in assay [8] it was 39.8% (inactive). Besides, the inhibition of aggregation in assay [2] was -7.7% (inactive). The nuclei count in assay [2] is 102%; in assay [3], 128%. Besides, the fluorescence slope in assay [4] was -0.59 (inactive). The NADPH fluorescence slope in assay [5] is -3.6e-05 (inactive). Moreover, in assay [6], the slope was 0.00664 (inactive).
Turning to `CCCS(=O)(=O)NCCc1cc2cc(C)c(C)cc2[nH]c1=O`, the cell count in assay [1] was 321. For the same compound, the inhibition was -18.8% (inactive) in assay [1], -16.4% (inactive) in assay [3], 4.21% (inactive) in assay [7] and -4.55% (inactive) in assay [8]. The inhibition of aggregation in assay [2] is 4.2% (inactive). The nuclei count in assay [2] worked out at 84.9%; in assay [3] it was 106%. Moreover, in assay [4], the fluorescence slope is -0.587 (inactive). The NADPH fluorescence slope in assay [5] was -7.5e-05 (inactive). Moreover, the slope in assay [6] was 0.0056 (inactive).
For `Cc1nc(SCC(=O)Nc2cc(C)on2)c2c3c(sc2n1)CCCC3`, the cell count in assay [1] turned out to be 461. For the same compound, the inhibition in assay [1] is 2.5% (inactive); in assay [3], -33.9% (inactive); in assay [7] it was 6.61% (inactive); in assay [8], 11.9% (inactive). The inhibition of aggregation in assay [2] was -13.2% (inactive). Besides, the nuclei count in assay [2] is 93.7%; in assay [3], 110%. Also, the fluorescence slope in assay [4] was -0.579 (inactive). In addition, the NADPH fluorescence slope in assay [5] was -5.9e-05 (inactive). The slope in assay [6] is 0.00594 (inactive).
As to `Cc1c(C(=O)N2CCOCC2)oc2ccc(S(=O)(=O)N3CCCC3)cc12`, in assay [1], the cell count amounted to 729. Moreover, the inhibition in assay [1] is -14.1% (inactive); in assay [3], -31.7% (inactive); in assay [7] it was -1.69% (inactive); in assay [8], 2.47% (inactive). Moreover, the inhibition of aggregation in assay [2] is 4.5% (inactive). For the same compound, the nuclei count in assay [2] turned out to be 106%; in assay [3], 105%. In addition, the fluorescence slope in assay [4] is -0.518 (inactive). Also, the NADPH fluorescence slope in assay [5] was -7.1e-05 (inactive). Besides, in assay [6], the slope was 0.00624 (inactive).
Turning to `COCCNC(=O)C(c1ccncc1)N(C(=O)Cn1nnc2ccccc21)c1ccc(OC)cc1` (centres undefined), the cell count in assay [1] turned out to be 679. Moreover, the inhibition in assay [1] was 8.2% (inactive); in assay [3] it was 8.4% (inactive); in assay [7] it was -0.74% (inactive); in assay [8], 25.1% (inactive). Moreover, the inhibition of aggregation in assay [2] is -3.2% (inactive). The nuclei count in assay [2] was determined as 100%; in assay [3], 99.8%. Besides, the fluorescence slope in assay [4] was -0.481 (inactive). For the same compound, the NADPH fluorescence slope in assay [5] was -4.3e-05 (inactive). The slope in assay [6] is 0.00706 (inactive).
With `CCCn1cc(SCC(N)=O)c2ccccc21`, in assay [1], the cell count came to 743. The inhibition in assay [1] was -8% (inactive); in assay [3], -33.9% (inactive); in assay [7], 13.5% (inactive); in assay [8], 27.7% (inactive). Besides, the inhibition of aggregation in assay [2] is -1.3% (inactive). Besides, the figures for the nuclei count in assay [2] and in assay [3] were 107% and 113%, respectively. For the same compound, the fluorescence slope in assay [4] is -0.382 (inactive). For the same compound, the NADPH fluorescence slope in assay [5] was -6.4e-06 (inactive). Further, the slope in assay [6] was 0.00614 (inactive).
Consider `COc1ccc(OCc2nc(C#N)c(N3CCN(c4ccc(OC)cc4)CC3)o2)cc1`, for which the cell count in assay [1] is 479. Besides, the inhibition in assay [1] was 2.9% (inactive); in assay [3] it was 15.1% (inactive); in assay [7] it was -5.28% (inactive); in assay [8], 3.87% (inactive). Further, the inhibition of aggregation in assay [2] is -2.2% (inactive). The values for the nuclei count in assay [2] and in assay [3] were 73.6% and 89.2%, respectively. The fluorescence slope in assay [4] is -0.421 (inactive). In addition, in assay [5], the NADPH fluorescence slope was 2.3e-05 (inactive). The slope in assay [6] is 0.0041 (inactive).
As to `O=C(CSc1nnc(-c2ccccc2Br)o1)Nc1cccc2ccccc12`, in assay [1], the cell count stood at 541. Besides, the inhibition in assay [1] is -12.1% (inactive); in assay [3], 33.7% (inactive); in assay [7] it was 1.31% (inactive); in assay [8], -12.6% (inactive). Moreover, the inhibition of aggregation in assay [2] was 16.2% (inactive). Also, the nuclei count in assay [2] stood at 81.3%; in assay [3] it was 65.3%. For the same compound, the fluorescence slope in assay [4] was -0.546 (inactive). Moreover, the NADPH fluorescence slope in assay [5] is 2.3e-05 (inactive). Moreover, in assay [6], the slope is 0.00661 (inactive).
For `O=C(NCCCCNC(=O)c1c(F)c(F)c(F)c(F)c1F)c1c(F)c(F)c(F)c(F)c1F`, in assay [1], the cell count is 778. In addition, the inhibition in assay [1] was 1% (inactive); in assay [3] it was -48.4% (inactive); in assay [7], 12.8% (inactive); in assay [8], 20% (inactive). In addition, the inhibition of aggregation in assay [2] was 10.7% (inactive). Besides, the values for the nuclei count in assay [2] and in assay [3] were 104% and 110%, respectively. In assay [4], the fluorescence slope was -0.308 (inactive). In assay [5], the NADPH fluorescence slope is 3.6e-05 (inactive). Also, in assay [6], the slope is 0.00647 (inactive).
Turning to `O=C1CC(c2ccccc2)CC(O)=C1C=NCCN1CCOCC1` (centres undefined), in assay [1], the cell count stood at 541. Besides, the inhibition in assay [1] is -2.9% (inactive); in assay [3] it was 37.7% (inactive); in assay [7] it was 7.02% (inactive); in assay [8], 31.4% (inactive). In addition, the inhibition of aggregation in assay [2] was 24.1% (inactive). Moreover, the nuclei count in assay [2] came out at 94.3%; in assay [3] it was 99.1%. The fluorescence slope in assay [4] is -0.441 (inactive). In addition, the NADPH fluorescence slope in assay [5] was 1.8e-05 (inactive). Besides, in assay [6], the slope is 0.00626 (inactive).
`N/C(=N/O)c1nc(N2CCCCC2)nc(N2CCCCC2)n1`: the cell count in assay [1] was 640. The inhibition in assay [1] was -16.2% (inactive); in assay [3], -50.5% (inactive); in assay [7], 8.03% (inactive); in assay [8], 24.6% (inactive). The inhibition of aggregation in assay [2] is -135% (inactive). Moreover, the nuclei count amounted to 53.7% in assay [2] and 81.9% in assay [3]. Also, the fluorescence slope in assay [4] was -0.498 (inactive). Also, the NADPH fluorescence slope in assay [5] was 8.9e-06 (inactive). In assay [6], the slope is 0.00632 (inactive).
